Source: PubChem
IL-1B inflam inh: inflammasome signaling inhibition, IL-1 beta readout. THP-1 LPS/ATP IL-1B secretion, AlphaLISA, 16 h; active compounds read low. activity change, % at 57.5 µM. 360,000 tested, 4.7% active; in the data active means activity change below about -50%; inconclusive means mostly about -30% to -49%; further: on the % scale 0 is the no-effect control and ±100 the full control effect
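THP-1 cells pretreated 1 hr with compounds (up to 57.5 uM final), then stimulated with LPS (250 ng/mL final) plus ATP (1.25 mM final); secreted IL-1B measured by AlphaLISA after 16 hr, decreased signal indicating inhibition.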
HepG2 viability: kills HepG2 cells in TGF-b inhibitor counter-screen; Potency, µM (series often up to 46.1 µM), for the others: at the highest dose activity change, negative = cytotoxicity, actives largely listed as cytotoxic; 410,000 tested, 0.76% active; HepG2 CAGA-GFP viability, ATP luminescence, 18 h; further: potency means the concentration at half of the fitted maximal effect
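HepG2 CAGA-GFP cells (1000/well, DMEM with 1% FBS) received compound, then TGF-beta at 500 pg/mL final, and were incubated 18 hours at 37 degrees C. Viability was read by CellTiter-Glo luminescence. Media-only wells were set as complete cell-killing and DMSO as no toxicity.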
DT40 TDP1 CPT: growth inhibition of DT40 Tdp1-/-;hTDP1 cells with camptothecin (screen for TDP1 inhibitors) | 420,000 tested, 12% active | chicken DT40 Tdp1-/-;hTDP1 cells + 20 nM CPT, ATP luminescence, 48 h | Potency, µM (series often up to 46.2 µM), inactives show at the top dose activity change, negative = growth inhibition, usual class: inhibitors; further: potency means the concentration at half of the fitted maximal effect; on the % scale 0 is the no-effect control and ±100 the full control effect; nearly all actives have a fitted effect of over 55% in size
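Chicken DT40 Tdp1-/- cells stably complemented with human TDP1 were seeded at 400 cells/well in medium containing 20 nM camptothecin, exposed to pin-transferred compounds, and grown at 37 °C for at least 48 hr. Viability was read as ATP luminescence.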
TDP1 cell noCPT: qHTS for Inhibitors of human tyrosyl-DNA phosphodiesterase 1 (TDP1): qHTS in cells in absence of CPT | Potency, µM (top dose mostly 46.2 µM), for the others: at the top dose activity change, negative = growth inhibition, usual class: inhibitors | DT40 Tdp1-/- hTDP1 cells, no CPT, ATP luminescence, 48 h | 420,000 tested, 15% active; further: potency means the concentration at half of the fitted maximal effect; on the % scale 0 is the no-effect control and ±100 the full control effect; nearly all actives have a fitted effect of over 55% in size
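Readout: luminescence from CellTiter-Glo after 30 min in the dark at RT. Cells: DT40 Tdp1-/- with stable hTDP1, 400/well. Exposure: compounds alone, ≥48 hr, 37 °C.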
TDP1 block: TDP1 (human) enzyme inhibition; Potency, µM (doses to about 130 µM), inactives show top-dose activity change, negative = inhibition, hits mostly inhibitors; Q9NUW8; recombinant TDP1, AlphaScreen DNA substrate cleavage; AID 485290; 350,000 tested, 0.28% active; further: potency means the concentration at half of the fitted maximal effect; on the % scale 0 is the no-effect control and ±100 the full control effect; nearly all actives have a fitted effect of over 40% in size
Target sequence (Q9NUW8 whole entry, looked up): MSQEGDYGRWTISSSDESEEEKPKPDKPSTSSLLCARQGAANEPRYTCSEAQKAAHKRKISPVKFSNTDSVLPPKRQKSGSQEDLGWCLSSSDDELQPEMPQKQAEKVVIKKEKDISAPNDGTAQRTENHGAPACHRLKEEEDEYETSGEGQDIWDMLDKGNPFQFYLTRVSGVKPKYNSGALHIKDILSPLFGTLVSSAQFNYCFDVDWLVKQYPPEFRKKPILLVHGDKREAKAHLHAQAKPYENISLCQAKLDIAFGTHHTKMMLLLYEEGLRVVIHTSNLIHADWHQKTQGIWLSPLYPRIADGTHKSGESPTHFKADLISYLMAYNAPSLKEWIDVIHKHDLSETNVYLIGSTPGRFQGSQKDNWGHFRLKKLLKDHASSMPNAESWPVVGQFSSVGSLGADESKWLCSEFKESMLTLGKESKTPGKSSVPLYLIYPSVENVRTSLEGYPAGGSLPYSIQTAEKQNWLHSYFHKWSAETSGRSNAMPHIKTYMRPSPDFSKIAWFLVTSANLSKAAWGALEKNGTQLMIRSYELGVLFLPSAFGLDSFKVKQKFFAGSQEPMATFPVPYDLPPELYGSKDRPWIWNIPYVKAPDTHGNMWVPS
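E. coli-derived human Tdp1, 1 nM final. Cpd preinc 15 min RT; substrate 15 nM final, 5 min RT; AS bead mix 10 ug/ml final, 10 min RT. Signal loss = tyrosine-FITC cleavage. No-enzyme wells = max signal.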
TGFb inhibitor: blocks TGF-b signaling. HepG2 CAGA-GFP TGF-b/SMAD3 reporter, GFP fluorescence, 18 h; TGF-beta stimulated, 500 pg/mL final. Potency, µM (highest dose often 46.1 µM), for inactives: at the top dose activity, negative = inhibition, actives largely listed as inhibitors. 410,000 tested, 1.2% active. AID 588855; further: potency means the concentration at half of the fitted maximal effect; on the % scale 0 is the no-effect control and ±100 the full control effect; nearly all actives have a fitted effect of over 65% in size
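TGF-beta reporter screen: HEPG2 CAGA-GFP, 1% FBS, 500 pg/mL TGF-beta final, 18 h; per-cell GFP summed per well; curves fitted and categorized by class.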
* hit, by the source's call; ? = inconclusive; · = no result given; [ ] = another dose, or the depositor's remark. Compounds with a hit are over-represented: about 18% of the library has one in this group of screens. Unless noted, the call rests on the fitted dose curve; in most records, active means well fitted curve in the direction sought with a large enough effect; inconclusive means small, poorly fitted or top-dose-only effect, or another doubt; inactive means no such curve, though single readings can be large; an effect the other way counts as inactive or inconclusive.

SMILES	IL-1B inflam inh	HepG2 viability	DT40 TDP1 CPT	TDP1 cell noCPT	TDP1 block	TGFb inhibitor
Cc1ccsc1C(=O)N/N=C/c1ccc2c(c1)OCO2	?	5.62µM*	?	?	5.1%	-18.3%
O=Cc1cccc(C=O)c1	·	1.4%	-2.7%	-29.2%	·	-7.3%
CC(=O)N(CN1C(=O)CCC1=O)c1cccc(Cl)c1	19.4	0.4%	4.8%	1.7%	5.4%	0.7%
CCOC(=O)C(Cc1ccc(O)cc1)NC(=O)CNC(=O)C1CCCN1C(=O)OC(C)(C)C (stereo unspecified)	-2.5	-11.1%	-21.7%	?	-5.4%	-0.1%
CCN(CC(=O)Nc1ccc(S(=O)(=O)N2CCOCC2)cc1)Cc1ccccc1	-17.3	-2.0%	-28.2%	-27.6%	·	-10.4%
O=C(NCCCc1ccccc1)c1c(O)nc2sccn2c1=O	-3.6	-0.1%	?	?	0.4%	0.3%
CCOc1ccc2oc(C(=O)Nc3ccc4c(c3)OCO4)c(C)c2c1	-50.0*	-8.8%	-3.8%	?	·	-2.7%
CCCNC(=O)C1(C)CCCN(C(=O)Cc2ccc(OC)cc2)C1 (stereo unspecified)	11.4	6.9%	13.6%	-3.5%	·	16.7%
CCN(CC)CCCNC(=O)c1ccc2c(c1)NC(=O)C(CS(=O)(=O)Cc1cccc(Br)c1)N2 (stereo unspecified)	·	-2.8%	-26.9%	-14.5%	10.4%	0.0%
COc1ccc(C(C)n2c(C)c3c(C)nnc(C)c3c2C)cc1 (stereo unspecified)	-5.0	-40.2%	14.6µM*	23.1µM*	5.7%	-10.3%
COc1ccc(CC(=O)N(C)CC(=O)Nc2ccc(F)cc2)cc1S(=O)(=O)N1CCOCC1	15.6	6.0%	-0.3%	5.8%	1.6%	13.1%
Cc1ccc(S(=O)(=O)Nc2cc3c4c(c2)CC(=O)N4CCC3)cc1	15.0	-22.4%	?	?	1.2%	-0.4%
COc1cccc(CNc2ccc(S(=O)(=O)N3CCCC3)cn2)c1	7.7	-16.5%	?	?	-0.7%	-25.4%
COCC1CCN(C(=O)c2cc(COc3cccc4cnccc34)on2)CC1	-53.3*	-7.8%	9.2µM*	4.11µM*	5.3%	-23.1%
CCc1cc[n+](C2=C([O-])c3ccccc3C(=O)/C2=N\S(=O)(=O)c2cccs2)cc1	-85.9*	3.55µM*	2.31µM*	5.17µM*	5.3%	2.82µM*
Cc1cc(NC(=O)NC(=O)c2ccccc2NC(=O)CN)ccc1Oc1ncc(Br)cn1	-15.1	-24.9%	0.82µM*	0.581µM*	·	?
O=C(CSc1ccc2nnc(-c3ccc(Cl)cc3)n2n1)N1CCCc2ccccc21	0.0	4.9%	-65.8%	23.1µM*	5.7%	6.9%
Cc1cc(N2CCCC2)ccc1NC(=O)COc1cccc(C(F)(F)F)c1	-16.4	-36.0%	8.2µM*	4.61µM*	4.1%	?
CCC1=C(c2ccc(C)cc2)S(=O)(=O)N=C1N1CCC(C(=O)NCCc2cccc(OC)c2)CC1	·	-35.4%	?	?	2.9%	?
CCN1CCN(S(=O)(=O)c2ccc(Cl)c(C(=O)NC3CCCCC3)c2)CC1	3.8	3.4%	?	-7.6%	4.1%	9.4%
CC(CSC(=O)c1ccccc1)C(=O)N1C[C@@H](Sc2ccccc2)C[C@H]1C(=O)O (stereo partly specified)	·	·	-1.2%	-4.0%	·	·
COc1ccc(-c2cc(C(F)(F)F)nc(-n3ccnc3C)n2)cc1	0.0	-13.2%	?	20.6µM*	1.4%	1.1%
CCN(CC)CCNc1ccc(CO)c2oc3cc(Cl)ccc3c(=O)c12	-28.9	-43.0%	23.1µM*	10.3µM*	·	-11.7%
COc1ccc([C@H]2CC(=O)C=C(c3cccc(Cl)c3)C2)cc1OC	-66.0*	-2.1%	14.6µM*	?	1.4%	-29.9%
CN1CCN(CCOCCOc2c(Cl)cc(Cl)cc2Cl)CC1	-7.8	3.8%	?	16.4µM*	·	2.7%
SMILES	IL-1B inflam inh	HepG2 viability	DT40 TDP1 CPT	TDP1 cell noCPT	TDP1 block	TGFb inhibitor
Cc1ccc2nc(NCCO)nc(-c3ccccc3)c2c1	-22.9	-1.6%	?	25.9µM*	-4.7%	3.8%
COc1ccccc1CC(=O)Nc1ccc(S(=O)(=O)N2CCCCC2)cc1	-16.7	-20.9%	-19.0%	?	11.7%[0.0935 µM]	2.9%
CS(=O)(=O)Nc1cccc(C2=NN(C(=O)c3ccco3)C(c3cccs3)C2)c1 (stereo unspecified)	0.6	5.1%	?	?	1.3%	-18.2%
c1ccc(COn2c(-c3ccccc3)nc3c2CCc2nonc2-3)cc1	1.8	-1.1%	?	25.9µM*	5.9%	12.4%
COc1ccc(C(=O)CC(=O)C(=O)Nc2c(C)cccc2C)cc1	-10.1	-4.9%	20.6µM*	9.2µM*	·	-19.3%
Cc1ccc2[nH]c(=O)c3cc(C(=O)NC4CCC(C)CC4)sc3c2c1 (stereo unspecified)	·	-24.2%	-14.3%	-28.5%	1.0%	9.7%
COC(=O)C1=C[C@@H](C(=O)OC)[C@@H]2C3=C(C(=O)C2(C)C)[C@H](C)n2c(=O)n(C)c(=O)n2[C@@H]3C1	·	-27.4%	·	·	16.2%	?
CCOc1cc(NC(=S)Nc2ccc(Cl)cc2)c(OCC)cc1NC(C)=O	-11.3	-5.1%	-28.3%	?	-3.7%	0.1%
CCOC(=O)N/N=C(/C)c1ccc([N+](=O)[O-])o1	·	·	·	·	-6.0%	·
O=C1/C(=C/c2cccc(Br)c2)SC(=S)N1/N=C/c1cc([N+](=O)[O-])ccc1O	-12.5	-2.8%	23.1µM*	?	·	-19.8%
CC(=O)N1c2c(cc(Br)cc2S(=O)(=O)NCc2ccccc2Cl)CC1C (stereo unspecified)	·	-25.2%	?	?	8.8%	-19.8%
Cc1ccccc1OCC(=O)NNC(=S)NC(=O)c1ccco1	75.6	-3.8%	22.4µM*	10µM*	11.7%	-12.3%
COc1ccc(-c2cc(=O)c3cc(F)ccc3[nH]2)cc1	1.6	5.4%	?	?	2.0%[234 µM]	11.7%
COc1ccccc1C1CC(=O)Nc2cc(C)c(C)cc21 (stereo unspecified)	40.3	14.5%	6.51µM*	8.2µM*	·	-18.5%
c1ccc(N2CCCCC2)c(Nc2nc3ccccc3n3cnnc23)c1	57.6	5.4%	?	20.6µM*	·	1.3%
